About 14,000 (4.5%) of roughly 310,000 compounds showed an effect of 50% or more. Effects have a minus sign here. This excerpt belongs to a sample that is enriched for strong results.
These compounds were tested against human ether-à-go-go-related gene (hERG) potassium channel (human, UniProt Q12809) (assay: primary screen, population patch clamp on CHO cells stably expressing hERG; higher = less effect of the substance).
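Also: peak tail current of the secondary pulse compared with the same well before compound.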

Sequence of human ether-à-go-go-related gene (hERG) potassium channel (Q12809 whole entry, looked up): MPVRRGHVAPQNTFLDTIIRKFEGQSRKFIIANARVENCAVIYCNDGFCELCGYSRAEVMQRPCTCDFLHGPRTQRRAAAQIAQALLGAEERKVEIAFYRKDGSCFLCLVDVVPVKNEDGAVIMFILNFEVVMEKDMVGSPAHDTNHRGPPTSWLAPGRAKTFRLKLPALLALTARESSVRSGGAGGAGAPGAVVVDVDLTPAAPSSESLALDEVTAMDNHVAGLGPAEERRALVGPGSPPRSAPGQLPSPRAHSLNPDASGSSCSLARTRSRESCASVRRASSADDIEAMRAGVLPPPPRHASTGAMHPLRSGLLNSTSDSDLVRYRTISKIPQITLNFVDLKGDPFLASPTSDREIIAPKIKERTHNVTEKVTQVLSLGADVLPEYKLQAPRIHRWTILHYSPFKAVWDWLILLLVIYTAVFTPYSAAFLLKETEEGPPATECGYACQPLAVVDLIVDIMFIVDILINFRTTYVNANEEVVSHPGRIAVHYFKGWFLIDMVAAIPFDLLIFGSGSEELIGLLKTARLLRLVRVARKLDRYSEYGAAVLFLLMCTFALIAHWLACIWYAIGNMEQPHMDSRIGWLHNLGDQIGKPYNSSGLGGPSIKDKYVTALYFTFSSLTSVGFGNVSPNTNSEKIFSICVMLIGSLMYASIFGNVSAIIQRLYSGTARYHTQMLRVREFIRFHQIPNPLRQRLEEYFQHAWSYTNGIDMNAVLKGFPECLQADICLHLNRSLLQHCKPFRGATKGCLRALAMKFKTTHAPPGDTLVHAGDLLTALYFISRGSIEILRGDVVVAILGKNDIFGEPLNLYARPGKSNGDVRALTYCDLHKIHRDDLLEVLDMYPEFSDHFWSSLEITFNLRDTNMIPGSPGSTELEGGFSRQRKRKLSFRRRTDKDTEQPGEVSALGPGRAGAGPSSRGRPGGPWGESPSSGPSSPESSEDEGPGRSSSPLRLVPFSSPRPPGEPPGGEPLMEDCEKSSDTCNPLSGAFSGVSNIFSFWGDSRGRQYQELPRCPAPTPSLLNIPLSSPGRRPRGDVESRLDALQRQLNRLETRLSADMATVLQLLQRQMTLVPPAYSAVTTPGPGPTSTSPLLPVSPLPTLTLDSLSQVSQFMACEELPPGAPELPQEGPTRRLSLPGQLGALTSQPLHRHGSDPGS

Row | Compound | hERG current change (%, negative = inhibition) at 10uM
1 | COc1ccsc1NC(=O)OCc1ccc(Cl)cc1 | -77.8%
2 | CCOC(=O)N1CCN(C(=O)c2cccn3c(=O)c4cc(Br)ccc4nc23)CC1 | -68.2%
3 | CCCCn1c(=NC(C)=O)c(C#N)cc2c(=O)n3cccc(C)c3nc21 | -31%
4 | O=C(c1ccccc1)N1N=C(C(F)(F)F)CC1(O)c1ccccc1 (stereo not drawn) | 10.6%
5 | Cc1cccc(C)c1NC(=O)C(NC(=O)c1ccccn1)c1ccc([N+](=O)[O-])cc1 (stereo not drawn) | 7.6%
6 | O=C(CSc1nnc(-c2ccco2)n1Cc1ccccc1)NC(=O)NCc1ccco1 | -74.7%
7 | COc1ccc(/C(C)=N/NC(=O)CNC(=O)c2ccncc2)c(OC)c1 | 3.47%
8 | CC1CCCN(CC(=O)Nc2ccc(S(=O)(=O)N3CCCC3)cc2)C1 (stereo not drawn) | 1.82%
9 | COc1ccc(S(=O)(=O)Nc2ccc3c(c2)OCO3)cc1OC | 21.7%
10 | COC(=O)C1(C)NC(c2ccco2)C2C(=O)N(c3ccc(C)cc3)C(=O)C21 (stereo not drawn) | -22.5%
11 | CCc1ccc(NC(=S)N(Cc2cccnc2)Cc2ccco2)cc1 | -17.2%
12 | Cc1c(Cl)cnc(NC(=O)COC(=O)c2ccc([N+](=O)[O-])s2)c1Cl | 6.06%
13 | COCCNC(=S)N(CCCN(C)C)Cc1cc2cc3c(cc2[nH]c1=O)OCCO3 | 24.9%
14 | CCCCCC(=O)Nc1ccccc1N1CCN(c2ccccc2)CC1 | -0.752%
15 | CCOc1cccc2sc(N(CCCN(C)C)C(=O)c3ccc(S(=O)(=O)N4CCc5ccccc5C4)cc3)nc12.Cl | 13.7%
16 | CSc1nnc([C@@H](N)Cc2c[nH]c3ccccc23)o1.Cl | 30.1%
17 | CC(=O)N1CCN(CCN=CC2=C(O)CC(c3cccs3)CC2=O)CC1 (stereo not drawn) | 8.53%
18 | COc1ccc2c(C)cc(SCc3c(C)noc3C)nc2c1 | -17%
19 | Cn1c(O)c(N=Nc2nc(-c3ccccc3)cs2)c2ccccc21 | -6.78%
20 | COc1ccc(-c2cc(C)no2)cc1S(=O)(=O)N1CCCN(Cc2ccc(F)cc2)C1 | -16.9%

Row | Compound | hERG current change (%, negative = inhibition) at 10uM
21 | CCN(CC(=O)N1CCN(C)CC1)S(=O)(=O)c1ccc(Cl)cc1 | -5.94%
22 | CC1CC(C)CN(C(=O)c2cc(-c3ccncc3)nc3ccccc23)C1 (stereo not drawn) | -35.5%
23 | NC(=O)COc1ccc(C23CC4CC(CC(C4)C2)C3)cc1 | 7.2%
24 | CCCS(=O)(=O)c1c(S(=O)(=O)CCC)c2ccccn2c1C(=O)OC | -7.5%
25 | CCOc1ccccc1NC(=O)C(NCCc1ccc(OC)cc1)c1ccccc1 (stereo not drawn) | -4.48%
26 | COC(=O)c1ccc(N2C(=O)CC(N3CCN(c4ccccc4)CC3)C2=O)cc1 (stereo not drawn) | 11.1%
27 | Cn1c(SCCOc2ccc(F)cc2)nnc1-c1ccncc1 | -44.4%
28 | Cc1ccc(-c2ncccc2OC(=O)C23CC4CC(CC(C4)C2)C3)cc1.Cl | 12%
29 | COc1cccc(OCC(O)CN2CCC(Cc3ccccc3)CC2)c1.Cl (stereo not drawn) | -70.4%
30 | O=C(c1ccc(F)c(S(=O)(=O)N2CCOCC2)c1)N(CCc1ccccc1)Cc1ccccc1 | -68.3%
31 | Cc1cc(C)n(CC(C)NCc2cn[nH]c2-c2ccc(C)c(C)c2)n1 (stereo not drawn) | -35.7%
32 | CCSc1ccc2cc(OC)ccc2[n+]1CC.[I-] | 10.8%
33 | CCOC(=O)C1(Cc2cccc(Cl)c2)CCCN(C(=O)c2cnn(CC)c2)C1 (stereo not drawn) | -6.39%
34 | CN1c2ccccc2Oc2nnc(N3CCN(Cc4ccccc4)CC3)cc21 | -78%
35 | CCN1CSC(=S)N(Cc2ccccc2)C1 | 12.2%
36 | O=S(=O)(/C=C/c1cccc(Br)c1)N1CCOCC1 | -6.85%
37 | Cc1cc(C)cc(NC(=S)Nc2ccccn2)c1 | -8.14%
38 | CCn1c(COc2cccc(C)c2)nnc1SCC(=O)Nc1cccc(C(=O)OC)c1 | -2.45%
39 | Cc1c(C(=O)Nc2ccc(S(=O)(=O)Nc3ncccn3)cc2)oc2ccc(Cl)cc12 | -17.4%
40 | CC(C)CCNC(=O)C12CN(Cc3ccccc3)CC1C(c1ccc([N+](=O)[O-])cc1)=NO2 (stereo not drawn) | -53.1%

Row | Compound | hERG current change (%, negative = inhibition) at 10uM
41 | O=C1C2C3C=CC(C3)C2C(=O)N1c1n[nH]c(-c2cccnc2)n1 (stereo not drawn) | 11.1%
42 | C=CCc1c(C)nc(C)nc1N/N=C/c1ccc([N+](=O)[O-])cc1.Cl | -56.3%
43 | C=CCn1c2ccccc2c2nnc(SCC(=O)Nc3cc(C)on3)nc21 | -8.39%
44 | C#CCOCCOCCOCCNc1nc(N2CCN(C(=O)CCCCCCCCCCNC(=O)[C@H](CO)n3cc(CCCSC)nn3)CC2)nc(N2CCN(C(=O)CCCCCCCCCCNC(=O)[C@H](CO)n3cc(CCCSC)nn3)CC2)n1 | 4.57%
45 | O=c1c2[nH]c3cccc(Cl)c3c2ncn1CCN1CCCCC1 | -21.9%
46 | CN1C2CCC1CC(OC(=O)c1ccc(Cl)cc1)(C(=O)O)C2.Cl (stereo not drawn) | 1.82%
47 | CCCCCC(C)NC(=O)c1cc(S(=O)(=O)N2CCCCC2)ccc1N1CCOCC1 (stereo not drawn) | -70.9%
48 | c1cnc(SCCOc2cccc3ccccc23)nc1 | -8.05%
49 | COC(=O)CC1C(=O)NCCN1C(=O)c1c(F)cccc1F (stereo not drawn) | 14.5%
50 | COc1ccc(N2CCN(CCCNC(=S)Nc3c(C)cccc3C)CC2)cc1 | -52.4%
51 | Cc1ccc(NC(=O)c2cc([N+](=O)[O-])ccc2N2CCOCC2)cc1S(=O)(=O)N1CCOCC1 | -46%
52 | CC1CCCCC1NC(=O)CC1Oc2ccccc2NC1=O (stereo not drawn) | 0.244%
53 | CN1CC2(C(=O)c3ccccc3)CN(C)CC(C(=O)c3ccccc3)(C1)C2 | -53%
54 | C[N+]1=C(/C=C/Nc2ccccc2)C(C)(C)c2ccccc21.[O-][Cl+3]([O-])([O-])[O-] | -81.8%
55 | CCCCNC(=S)Nc1ccc(C(F)(F)F)cc1 | -52.8%
56 | N=c1c(C(=O)NC2CCCC2)cc2c(=O)n3ccccc3nc2n1C1CCCC1 | -82.2%
57 | COc1ccccc1NC(=S)N/N=C1\CC(C)(C)Oc2ccc(O)cc21 | 0.968%
58 | O=c1cc(Cc2nnc(SCc3ccccc3)n2-c2ccc(Cl)cc2)[nH]c(=O)[nH]1 | 0.593%
59 | COc1cc(/C=N/Nc2cccc(C)c2)ccc1OC(=O)c1ccco1 | 23.4%
60 | COc1ccc(OC)c(-c2csc(NC(=O)CSc3nnnn3C)n2)c1 | 4.17%
